Measured values reported in the supplement of paper PMC6555819.

Legend:
Assay in all cases: PBM binding z-score (relative to random genomic background probes); higher = stronger binding; sequences stand for … in GC…GCGATTGACAGCGTAGAATGAAGG
[1] = tested on: FXR:RXRa (NR concentration 270 nM, RXRa partner concentration 90 nM)
Summary of the method: (§1)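 For binding z-scores, the reference was random background probes on custom Agilent 4×180K protein-binding microarrays. These arrays were incubated 1 h with ligand-free nuclear receptor dimers in PBS pH 7.4, 2% milk, 0.02% Triton X-100, 1 mM DTT, 0.2 mg/mL BSA and 0.4 mg/ml salmon testes DNA. Fluorescence was scanned after antibody detection of each partner (one per run) and regression-normalized.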

[2] = tested on: LXRa:RXRa (NR concentration 270 nM, RXRa partner concentration 90 nM)
Summary of the method: as §1

[3] = tested on: LXRa homodimer (NR concentration 270 nM)
Summary of the method: as §1

[4] = tested on: LXRb:RXRa (NR concentration 270 nM, RXRa partner concentration 90 nM)
Summary of the method: as §1

[5] = tested on: LXRb homodimer (NR concentration 270 nM)
Summary of the method: as §1

[6] = tested on: PPARa:RXRa (NR concentration 270 nM, RXRa partner concentration 90 nM)
Summary of the method: as §1

[7] = tested on: PPARg:RXRa (NR concentration 180 nM, RXRa partner concentration 90 nM)
Summary of the method: as §1

[8] = tested on: PPARg:RXRa 270nM:90nM, anti-RXR (NR concentration 270 nM, RXRa partner concentration 90 nM)
Summary of the method: as §1

[9] = tested on: PPARg:RXRa 30nM:10nM, anti-RXR (NR concentration 30 nM, RXRa partner concentration 10 nM)
Summary of the method: as §1

[10] = tested on: PPARg:RXRa 90nM:30nM, anti-RXR (NR concentration 90 nM, RXRa partner concentration 30 nM)
Summary of the method: as §1

| Sequence | PBM binding z-score [1] | PBM binding z-score [2] | PBM binding z-score [3] | PBM binding z-score [4] | PBM binding z-score [5] | PBM binding z-score [6] | PBM binding z-score [7] | PBM binding z-score [8] | PBM binding z-score [9] | PBM binding z-score [10] |
| --- | --- | --- | --- | --- | --- | --- | --- | --- | --- | --- |
| GCCAGCAGGCCATTTGGGTCACTCAATGACGGGC | 0.0652 | -0.0507 | -0.664 | -0.289 | -1.29 | 1.02 | 0.451 | 0.16 | -0.483 | -0.357 |
| ATATGTAGGCTACATCCGGGTCATTCAGGCTATG | 0.976 | 1.54 | 0.0787 | 1.85 | 0.425 | 3.62 | 3.08 | 2.77 | 1.13 | 1.85 |
| GCTGCTAGGTCAAATGATGGTCAGCTAAAGCTCG | 4.42 | 3.62 | 0.405 | 2.44 | 0.557 | 3.87 | 2.82 | 3.57 | 0.844 | 2.69 |
| AATACAGGGTCTTCGTAGGCCAGAGTACGCACAG | -0.0491 | 0.0766 | -0.419 | -0.205 | -0.311 | 0.156 | 0.75 | 0.174 | 0.334 | 0.137 |
| TTAGCAAGGTGAAGGTCGTTGATCCCTCTGTAGA | 1.98 | 1.6 | -0.45 | 0.97 | -0.841 | 2.38 | 1.94 | 3.32 | 1.18 | 2.64 |
| TCTCGGAGGACACGAAAGGTCACAGCTCGACATC | 4.58 | 5.46 | 4.91 | 4.7 | 0.595 | 4.62 | 2.83 | 4.15 | 3.13 | 3.77 |
| TCTTGTAGACCAAAGGTTAAGAAAGCCGAAGCCT | 1.29 | 1.9 | -0.151 | 1.82 | -0.338 | 4.78 | 8.36 | 8.52 | 8.06 | 9.8 |
| ACTAGCAGGCCAAGTTTGAGTCACTCAAACAAAG | -0.527 | -0.601 | -0.503 | -0.529 | -0.797 | -0.0783 | -0.147 | -0.486 | -0.4 | -0.496 |
| ATCTCTAGGTAAGACTCAGTACAGTGAAGAACGC | 0.589 | 0.377 | 0.528 | 0.101 | 0.88 | 0.1 | 0.293 | -0.0568 | 0.341 | 0.016 |
